Measured values taken from PMC6212790, “How bacterial xenogeneic silencer rok distinguishes foreign from self DNA in its resident genome”.
Over roughly 33,000 sequences, “e-score” has its median near -0.038; the highest 2% begin near 0.33. Shown is part of a subset that was picked to be rich in the highest values.

Each sequence was assayed against T1, GST-Rok-C97-191 (Bacillus subtilis subsp. subtilis str. …, UniProt O34857 97-191) (assay: protein binding microarray; Rok is a gene silencer of Bacillus subtilis; high values mean tight binding). Conditions: protein: recombinant; tags: GST (pTH5325, pDEST15-Magic modified); dsDNA, one strand shown.
T1 sequence: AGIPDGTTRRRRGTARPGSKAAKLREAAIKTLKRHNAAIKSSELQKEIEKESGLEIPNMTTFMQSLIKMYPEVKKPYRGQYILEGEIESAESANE
In short: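 Each has a 25-mer constant primer and a 35-mer variable part from a de Bruijn sequence of order 10, covering every non-palindromic 8-mer at least 32 times (palindromic 16). Preference for each 8-mer is given as a rank-based, unitless enrichment score (E-score). Its range runs from 0.5 (most favored) to −0.5 (most disfavored).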
ATATATTG gave a binding signal of 0.419 E-score. GATTGTAA gave a binding signal of 0.0411 E-score. In the case of ATACCATA, the binding signal is reported as 0.267 E-score. For AGCTACCG, the binding signal was 0.228 E-score. For CCAGTTTC, the binding signal was -0.105 E-score. CATGTACA was tested, and the binding signal was 0.317 E-score. For ACCTAGTA, the binding signal was 0.233 E-score. For AAGAGAGC, the binding signal was -0.136 E-score. Work on GTGCAAAA yielded a binding signal of 0.0465 E-score. With AAGTTGCA the binding signal was 0.0502 E-score. In the case of CGTGGTCA, the binding signal is reported as -0.0431 E-score. With GTAATGAA the binding signal was -0.0192 E-score. For ATGGCGCA, the binding signal was -0.0193 E-score. Sequence CACTAGTA has a binding signal of 0.253 E-score. For TCGACTAA, the binding signal was 0.0796 E-score. With ACTACCAA the binding signal was 0.257 E-score. TAGTAACA gave a binding signal of 0.345 E-score. Work on ACTAGTTG yielded a binding signal of 0.313 E-score. For ACTGACAT, the binding signal was -0.113 E-score. GGTATAAC was tested, and the binding signal was 0.266 E-score. AGTAATAT showed a binding signal of 0.386 E-score. With GTCAATTA the binding signal was 0.163 E-score. ACAGCAAG was tested, and the binding signal was -0.0495 E-score. CGGATACC was tested, and the binding signal was 0.0204 E-score. With ACAGCCGA the binding signal was -0.00523 E-score. With ACTATAGA the binding signal was 0.241 E-score. With AGAGTACT the binding signal was 0.169 E-score. With CCTAAATA the binding signal was 0.155 E-score. Work on GTCAAGTA yielded a binding signal of 0.157 E-score. ACCCGCAA was tested, and the binding signal was -0.0817 E-score. AGTCCATC showed a binding signal of -0.159 E-score. With CTATCTAA the binding signal was 0.282 E-score. GAATAAAA gave a binding signal of 0.119 E-score. Sequence CATTCGAA has a binding signal of 0.101 E-score. ACTATAGG was tested, and the binding signal was 0.148 E-score. AGCTACCA showed a binding signal of 0.35 E-score. AGCCTTAT gave a binding signal of -0.11 E-score. For GCAGTTTA, the binding signal was 0.113 E-score. With ACGACTTA the binding signal was 0.051 E-score. Sequence AGCTCGCA has a binding signal of -0.0853 E-score. CCTATGTA gave a binding signal of 0.302 E-score. AGACAGTA showed a binding signal of 0.0933 E-score. In the case of AGTATATG, the binding signal is reported as 0.264 E-score. In the case of AGTTAAAA, the binding signal is reported as 0.324 E-score. Sequence GGCAAGAA has a binding signal of -0.058 E-score. CATATATA was tested, and the binding signal was 0.353 E-score. With TGGCAAAA the binding signal was 0.122 E-score. In the case of ACTTCCGG, the binding signal is reported as -0.139 E-score. With ATAATATC the binding signal was 0.209 E-score. With AGTTGAGA the binding signal was 0.111 E-score. For GAGCTGCC, the binding signal was 0.0253 E-score. Work on CAACTACG yielded a binding signal of 0.113 E-score. With CAATGTAC the binding signal was 0.204 E-score. CAGACGCA showed a binding signal of -0.191 E-score. ATGATAGA gave a binding signal of 0.36 E-score. AGCTCGTC showed a binding signal of -0.149 E-score. Sequence TAGAATCA has a binding signal of 0.222 E-score. ATTTGGAA was tested, and the binding signal was 0.102 E-score. For CATAATAC, the binding signal was 0.191 E-score. With AGGTCCTC the binding signal was -0.0779 E-score. GAATTATC gave a binding signal of 0.23 E-score. TCCCTCGA was tested, and the binding signal was -0.0813 E-score. For AAACTACT, the binding signal was 0.464 E-score. ATTATTTA was tested, and the binding signal was 0.37 E-score. ATCATCTA gave a binding signal of 0.148 E-score. Work on AAATACGG yielded a binding signal of 0.213 E-score. With AAAGGTCA the binding signal was -0.146 E-score. TATGACGA showed a binding signal of 0.0683 E-score. GCATGCTA showed a binding signal of 0.0693 E-score. With GTAATTTA the binding signal was 0.353 E-score. ACTAGTAA showed a binding signal of 0.423 E-score. GCTAAATA gave a binding signal of 0.32 E-score. ATTTGCTG gave a binding signal of -0.0116 E-score. Work on GATTTACC yielded a binding signal of 0.187 E-score. ATTCACTA gave a binding signal of 0.174 E-score. AACAGCGT showed a binding signal of -0.0978 E-score. For ACGCGGGA, the binding signal was -0.0896 E-score. With AGCAATTA the binding signal was 0.303 E-score. Sequence CATATAGA has a binding signal of 0.144 E-score. In the case of ACCTTGCT, the binding signal is reported as -0.156 E-score. For CCTTAGGA, the binding signal was 0.047 E-score. AGATATAG was tested, and the binding signal was 0.188 E-score. For AGATATCA, the binding signal was 0.0773 E-score. Sequence AAACAAGA has a binding signal of 0.025 E-score. AGATGTAT was tested, and the binding signal was 0.264 E-score. With ACTAGATA the binding signal was 0.403 E-score. For GCAGATAC, the binding signal was -0.00726 E-score. With ATTGGTAG the binding signal was 0.38 E-score. Work on AGATATCT yielded a binding signal of 0.355 E-score. CTATAGAA was tested, and the binding signal was 0.283 E-score. Sequence GCTAGGTA has a binding signal of 0.145 E-score. TACCCTCA showed a binding signal of -0.129 E-score. Sequence CTGTAGAA has a binding signal of 0.258 E-score. For GGGAAATA, the binding signal was 0.229 E-score. Work on CAAAAGAG yielded a binding signal of -0.195 E-score. ATATACAA showed a binding signal of 0.365 E-score. Sequence TTAGCTAA has a binding signal of 0.263 E-score. Work on GTGTAGAA yielded a binding signal of 0.293 E-score. Sequence GAATATAC has a binding signal of 0.293 E-score. TGACTAAA showed a binding signal of 0.0396 E-score. CTAAGTAA gave a binding signal of 0.266 E-score. With AGAGGCAT the binding signal was 0.0046 E-score. With AATATCTA the binding signal was 0.343 E-score. Sequence CGACCACA has a binding signal of -0.0849 E-score. ATGTACCC showed a binding signal of 0.0999 E-score. For TACAGTCA, the binding signal was 0.144 E-score. In the case of ACATCTTC, the binding signal is reported as 0.0581 E-score. In the case of CGCTGCAA, the binding signal is reported as -0.0879 E-score. AAGTGACT was tested, and the binding signal was -0.0548 E-score. In the case of TGTATTAA, the binding signal is reported as 0.294 E-score. With AAACTAGG the binding signal was 0.285 E-score. ATCTATCA was tested, and the binding signal was 0.451 E-score. With AAATTTGT the binding signal was 0.33 E-score. Work on AAATTTAG yielded a binding signal of 0.242 E-score. GTATATGA gave a binding signal of 0.224 E-score. Sequence GACTACAA has a binding signal of -0.00391 E-score. Sequence GAGGAACA has a binding signal of -0.114 E-score. In the case of ATAGCTAG, the binding signal is reported as 0.271 E-score. Work on CGAGTAAA yielded a binding signal of 0.128 E-score. AAATCTAG was tested, and the binding signal was 0.352 E-score. With ATATTATC the binding signal was 0.245 E-score. ATATACCC was tested, and the binding signal was 0.127 E-score. Work on ACTAGAAA yielded a binding signal of 0.4 E-score. AGTCTGGG showed a binding signal of -7.1e-05 E-score. In the case of CCTTCTGC, the binding signal is reported as -0.174 E-score. CAATATAC was tested, and the binding signal was 0.243 E-score. Work on ACGCGGAA yielded a binding signal of -0.0676 E-score. Sequence TAGTAAAA has a binding signal of 0.37 E-score. Sequence GTTAAAAC has a binding signal of 0.0593 E-score. GGTAAAAC showed a binding signal of 0.121 E-score. Work on ATATCGTA yielded a binding signal of 0.263 E-score. CACAGTAG gave a binding signal of 0.0897 E-score. AGTAGAAT showed a binding signal of 0.422 E-score. TAATTCAA showed a binding signal of 0.168 E-score. With AATACTAG the binding signal was 0.34 E-score. ACGGGACT showed a binding signal of 0.158 E-score. In the case of CATATGTA, the binding signal is reported as 0.36 E-score. CATATCTA gave a binding signal of 0.34 E-score. AATCTGGA was tested, and the binding signal was -0.12 E-score. Work on GCTCGCAA yielded a binding signal of -0.145 E-score. ACATTGCA showed a binding signal of 0.0494 E-score. CCGACAAC was tested, and the binding signal was -0.076 E-score. In the case of AACTATAC, the binding signal is reported as 0.253 E-score. In the case of AGCTTTGA, the binding signal is reported as 0.0387 E-score. CCTTCTAC gave a binding signal of 0.235 E-score. AGAAATAG was tested, and the binding signal was 0.326 E-score. With CGAGTGCG the binding signal was -0.0584 E-score. Sequence CGTCCTTA has a binding signal of 0.175 E-score. Sequence CAGTATAA has a binding signal of 0.213 E-score. With ACCTATTC the binding signal was 0.0409 E-score. For CTAAGCGA, the binding signal was -0.171 E-score. Sequence ATTGCGCC has a binding signal of -0.134 E-score. Sequence ATATACTA has a binding signal of 0.436 E-score. In the case of AAATTACT, the binding signal is reported as 0.358 E-score. Work on AACATATC yielded a binding signal of 0.233 E-score. In the case of AGCTAGGA, the binding signal is reported as -0.00935 E-score. In the case of ACTATTAT, the binding signal is reported as 0.364 E-score. For GGAATATA, the binding signal was 0.377 E-score. With CCAGTTGA the binding signal was -0.091 E-score. Sequence AAATATAG has a binding signal of 0.22 E-score. CGTTCTAG gave a binding signal of 0.22 E-score. CCACTATA gave a binding signal of 0.219 E-score. Sequence CTACAAAC has a binding signal of 0.114 E-score. For TAGACCCA, the binding signal was 0.00211 E-score. In the case of AAGATAAC, the binding signal is reported as 0.131 E-score. GAAGTACA was tested, and the binding signal was 0.237 E-score. With GTATAAAA the binding signal was 0.32 E-score. Work on AAATTACA yielded a binding signal of 0.325 E-score. CGACTGAA gave a binding signal of -0.021 E-score. AGATGTAG showed a binding signal of 0.331 E-score. Sequence ACTCATCG has a binding signal of 0.0111 E-score. CGTAAAAA gave a binding signal of -0.0178 E-score.
